Hits are enriched below; roughly 3.1% of the tested compounds scored in any of these assays.
S1P3 antag – blocks the human S1P3 receptor; Q99500; CHO S1P3 NFAT-BLA reporter, FRET fluorescence, antagonist mode; inhibition, % at 4.98 µM; actives 0.27% (n = 170,000); AID 485;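 active means inhibition above the plate cutoff, the mean inhibition of test wells on that plate plus 3 SD, cut at about 28% in these data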;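 further: cells challenged with S1P at its EC80 of 0.8 µM; blue over green emission ratio from cleaved BLA substrate after 4 h stimulation; 0% = S1P-stimulated wells and 100% = unstimulated DMSO-only wells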
PGE2 EP2 inh – blocks the human prostaglandin E2 receptor EP2 | C6 glioma cells expressing human EP2, cAMP TR-FRET; cells stimulated with saturating PGE2 | inhibition, % at 25 µM | actives 0.52% (n = 260,000) | AID 1422;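 active means percent inhibition above 40 after rounding to a whole number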;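 further: rat C6 glioma host cells with rolipram phosphodiesterase inhibitor present; the protocol text gives 20 µM as final concentration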
KCC2 mod – KCC2 (human) Cl- transport modulation; B-score of Tl+ flux slope (higher = more flux/activation; lower = inhibition) at 10 µM; actives 2.2% (n = 190,000); KCC2 cells, thallium flux FluoZin-2 fluorescence; Q9H2X9;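 active means thallium flux slope and its plate-corrected score both differing from the plate sample mean at a set confidence after two filtering rounds, in either direction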;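 further: slope of fluorescence scaled to starting intensity during 10 to 20 s after thallium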
Target sequence (Q9H2X9 whole entry, looked up): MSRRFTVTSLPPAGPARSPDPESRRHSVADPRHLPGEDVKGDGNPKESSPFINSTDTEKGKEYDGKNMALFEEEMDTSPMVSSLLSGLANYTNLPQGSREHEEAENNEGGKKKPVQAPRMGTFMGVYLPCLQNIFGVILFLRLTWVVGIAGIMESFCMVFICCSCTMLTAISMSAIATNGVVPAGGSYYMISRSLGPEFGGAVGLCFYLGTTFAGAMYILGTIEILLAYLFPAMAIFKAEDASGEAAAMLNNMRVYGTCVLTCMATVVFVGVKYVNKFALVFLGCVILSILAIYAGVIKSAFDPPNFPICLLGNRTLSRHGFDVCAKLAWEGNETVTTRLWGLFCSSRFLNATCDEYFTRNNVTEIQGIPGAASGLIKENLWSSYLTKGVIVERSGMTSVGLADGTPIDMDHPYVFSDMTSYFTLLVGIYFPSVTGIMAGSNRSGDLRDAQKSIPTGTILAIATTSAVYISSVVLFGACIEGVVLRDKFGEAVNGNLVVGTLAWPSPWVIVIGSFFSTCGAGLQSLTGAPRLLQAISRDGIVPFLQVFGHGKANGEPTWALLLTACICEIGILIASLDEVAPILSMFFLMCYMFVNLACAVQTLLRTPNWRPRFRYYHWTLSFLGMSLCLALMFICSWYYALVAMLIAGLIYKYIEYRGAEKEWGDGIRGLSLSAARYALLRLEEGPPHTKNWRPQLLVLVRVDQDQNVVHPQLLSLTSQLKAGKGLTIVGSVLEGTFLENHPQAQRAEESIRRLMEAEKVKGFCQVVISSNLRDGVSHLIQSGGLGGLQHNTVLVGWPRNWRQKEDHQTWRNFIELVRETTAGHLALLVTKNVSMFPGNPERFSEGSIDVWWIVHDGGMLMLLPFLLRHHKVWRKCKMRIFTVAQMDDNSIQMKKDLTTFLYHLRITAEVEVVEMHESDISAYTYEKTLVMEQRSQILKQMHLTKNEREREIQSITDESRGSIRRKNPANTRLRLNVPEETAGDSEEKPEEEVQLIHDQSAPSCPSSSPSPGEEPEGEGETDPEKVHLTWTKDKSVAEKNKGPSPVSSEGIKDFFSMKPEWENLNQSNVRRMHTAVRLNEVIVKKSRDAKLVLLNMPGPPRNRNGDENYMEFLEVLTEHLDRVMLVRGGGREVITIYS
EP2 modulator – modulators of human EP2 prostaglandin E2 receptor; actives 0.83% (n = 260,000); EP2-expressing cells, cAMP HTRF FRET, PGE2 co-stimulation; P43116; induction, % at 25 µM; AID 940;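 active means compounds whose cAMP rise, as percent of the full-agonist control response, exceeds 60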;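 further: rat C6 glioma line stably carrying human EP2 under a CMV promoter; the protocol text gives 20 µM as final concentration; 100% = response of wells given 1 µM PGE2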
Numbers without * were called inactive; x = no result given; ! = not active in a repeat.

SMILES	S1P3 antag	PGE2 EP2 inh	KCC2 mod	EP2 modulator
CCC(C)n1nnc2c(=O)oc3ccccc3c21 (configuration not stated)	x	8.6	-2.22	-17.0
Cc1ccc(-c2nc(C(Cl)Cl)c3ccccc3n2)cc1	-3.1	9.7	-2.4	61.5*
CC(C)Oc1ccc(/C(O)=C2/C(=O)C(=O)N(CCN(C)C)C2c2ccco2)cc1 (configuration not stated)	x	14.4	x	33.0
O=C(Nc1ccncc1)c1nc[nH]c1C(=O)O	x	4.7	x	-2.2
O=C(NCc1cccs1)c1cc(S(=O)(=O)N2CCCCC2)ccc1Cl	x	9.7	-0.81	-37.7
COc1ccc2nc(/N=C/c3c(C)[nH]n(-c4ccc(C)cc4)c3=O)sc2c1	0.8	4.1	53.9*	-12.5
Cc1cc(Nc2ccccc2)nc(-c2ccccc2O)n1	31.4	15.8	0.437	23.8
CC(C)CNC(=S)NC(=O)c1ccccc1Cl	10.7	8.4	49.8*	-37.5
Cc1cccc(Oc2ccccc2NC(=O)c2cnccn2)c1	x	13.1	0.165	60.9*
CCNC(=S)N(Cc1ccccc1)Cc1cc2cc3c(cc2[nH]c1=O)OCCO3	x	11.6	x	2.4
Cc1cc(C)n(C(=O)c2ccc(NC(=O)C3CC3)cc2)n1	93.3*	14.0	1.09	-32.6
c1ccc(-c2nc3ccccc3c3nc4ccccc4n23)cc1	-9.4	6.5	-0.398	64.3*
OC1C[C@H]2CC[C@@H](C1)N2CCCN1c2ccccc2Sc2ccc(Cl)cc21 (some centres not stated)	x	47.1*	x	-16.4
CCCCOc1cccc(C(=O)NC(=S)Nc2ccc(Cl)c(C(=O)O)c2)c1	-1.1	6.7	-1.66	-45.7
N=C1/C(=C\c2ccc(-c3cccc(C(=O)O)c3)o2)C(=O)N=C2SC=C(c3ccccc3)N12	-9.4	59.0*	-1.64	-49.8
CC(=O)Nc1ccc(NC(=O)CSc2nnc(-c3ccc(C)cc3)n2C)cc1	x	9.4	x	-12.7
COc1ccccc1OCC(=O)/C=C1/N(C)c2ccccc2C1(C)C	8.3	21.5	-1.93	-34.4
CCOC(=O)C1CCN(C(=O)c2cccc(Cl)c2)CC1	6.8	5.9	1.19	9.2
Cc1ccc(C)c(N(C(=O)c2csnn2)C(C(=O)NC(C)(C)C)c2cccs2)c1 (configuration not stated)	x	15.6	x	-10.9
O=c1oc2ccccc2c(O)c1/C=C1\C=Nc2ccccc21	x	51.6*	-2.14	-55.2
CC1CCCC2(C1)NC(=S)N(c1ccccc1)N2 (configuration not stated)	x	6.0	0.304	16.6
CCOC(=O)CC(=O)CSc1nc2c(C)c(C)ccc2cc1C	x	8.0	0.702	66.4*!
O=C(NC(=S)Nn1cnc2c(cnn2-c2ccccc2)c1=O)c1ccc(Oc2ccccc2)cc1	-6.0	5.7	17.9*	4.6
O=C(NNC(=S)Nc1ccc(F)cc1)c1ccccc1OC(F)F	x	8.7	0.327	-8.1
O=C(Cc1coc(-c2ccc(F)cc2)n1)NCc1ccccc1	7.5	10.6	-2.6*	-13.4
SMILES	S1P3 antag	PGE2 EP2 inh	KCC2 mod	EP2 modulator
Cc1ccc(-n2[nH]c(C)c(/C=N/c3ccccn3)c2=O)cc1	-19.1	9.2	x	2.6
COc1cc2[nH]c(=S)n(C3CC3)c(=O)c2cc1OC	-6.5	8.1	-1.32	-1.8
Nc1ccc(-c2ccc(Nc3cc(S(=O)(=O)O)c(N)c4c3C(=O)c3ccccc3C4=O)cc2)c(S(=O)(=O)O)c1	x	54.6*	x	-3.5
CC1CCc2c(sc3nc(SCC(=O)N4CCCC4)[nH]c(=O)c23)C1 (configuration not stated)	x	18.0	x	15.5
Clc1ccc(N=c2ssnc2Cl)cc1	x	109.7*	0.237	-68.2
CC(C)COC(=O)CNc1n[nH]c(=S)[nH]c1=O	x	133.3*	0.842	-17.6
COc1ccc(CCNc2oc(COc3ccccc3Cl)nc2C#N)cc1OC	4.1	20.2	-2.92	-77.4
COc1ccc(CN(Cc2ccncc2)C2CC(C)(C)NC(C)(C)C2)cc1O	x	8.8	x	-0.1
Nc1nonc1-c1nc2ccccc2n1Cc1ccc(F)cc1Cl	78.0*	x	x	52.5
Clc1nssc1=Nc1ccccc1	-8.7	7.3	0.00981	-92.6
Cc1cccc(C)c1OCc1n[nH]c(=S)n1N	10.0	8.7	-0.369	11.6
CCCCn1c(SC(C)C(N)=O)nc2cc(C(=O)OC)ccc2c1=O (configuration not stated)	x	13.7	9.75*	-15.0
Cc1ccc2nc(NCc3ccco3)c(C=NCc3ccco3)c(=O)n2c1	7.0	7.6	x	63.2*
CC(C)(C)C(=O)NC(=C(Cl)Cl)P(=O)(O)O	-9.1	5.7	-3.8*	0.3
S=c1nc(-c2ccc(Br)cc2)oc2c1CCCC2	x	x	82.6*	14.6
O=C(NCC1CCCN(C(=O)NCc2ccccc2)C1)c1ccc2c(c1)OCO2 (configuration not stated)	-4.5	3.5	0.145	-54.0
C/C(=N\N(c1ccccc1)c1ccccc1)c1ccco1	-7.2	2.6	-0.361	61.7*
Cc1c(Cl)cccc1NC(=S)NCC(C)C	4.9	4.8	1.03	17.5
C=CCn1c(SCCN2C(=O)c3ccccc3C2=O)nc2scc(-c3ccccc3)c2c1=O	x	66.1*	x	-4.5
Cc1ccc(S(=O)(=O)Nc2ccc(NC(=O)c3ccc(F)cc3)cc2)cc1	8.3	2.0	0.266	-51.2
COc1ccc(C(=O)NNC(=O)c2ccc(C(C)(C)C)cc2)cc1	20.0	7.5	-1.33	21.5
Cc1nnc(SCC(=O)NC2CCCCC2)n1CCc1ccccc1	x	8.3	x	-16.8
COc1ccc(NC(=O)/C(Cl)=C(/Cl)S(=O)Cc2ccccc2Cl)cn1 (configuration not stated)	47.1*	51.5*	-2.79	-81.1
O=C(Nc1ccc2c(c1)Cc1ccccc1-2)[C@@H]1[C@H](C(=O)O)[C@]2(Cl)C(Cl)=C(Cl)[C@@]1(Cl)C2(Cl)Cl	x	42.0*	x	-26.1
CCOC(=O)c1c(C)oc2ccc(O)cc12	x	16.5	x	24.8
SMILES	S1P3 antag	PGE2 EP2 inh	KCC2 mod	EP2 modulator
Cc1cccc2cc(C(c3nnnn3Cc3ccccc3)N3CCCCC3)c(=O)[nH]c12 (configuration not stated)	x	12.8	x	68.5*
Cc1nn(C)c2ncc(C(=O)c3cc(F)ccc3O)cc12	x	10.7	0.0262	-12.6
O=C(CNC(=S)NC(=O)c1ccco1)c1ccccc1	x	12.4	5.46*	-6.8
CCOC(=O)Cc1csc(NC(=S)NC(=O)c2ccccc2C)n1	x	15.2	29*	11.7
C[C@H](Cn1nnc2ccccc21)NC(=O)CCn1ncc2ccccc21	x	6.3	x	10.8
O=C(Nc1ccccc1O)c1c(O)c2c([nH]c1=O)CCCC2	-3.6	64.0*!	0.0721	-134.8
O=C(COc1ccc2nsnc2c1)NCc1nc(-c2ccccc2)no1	x	50.1*	x	-50.9
O=C(CSc1nnc(-c2cccnc2)n1Cc1ccco1)N1c2ccccc2Sc2ccccc21	91.2*	7.2	x	-5.5

Source: PubChem BioAssay (several laboratories)
